# Several values for one entry are separate records, joined by “and”; a condition that tells them apart may be missing. Identical values can stand only once. Out of some 77,000 compounds screened, about 4,600 (6%) were called active. Roughly 1% stayed inconclusive and do not appear here. The sample holds actives, similar compounds and a random draw of the others, so the mix is not that of the screen. Values without a mark were called inactive.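 How the source made its calls: active means mean inhibition above about 93%, with at least 55% of replicates each passing it (limit read from the data, passing the limit was not always enough); inconclusive means only one of those two conditions holds; inactive means neither condition holds.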
# Experiment: growth inhibition of T. cruzi in host fibroblasts – cell-based, beta-gal Tulahuen parasites, NIH3T3 host, luminescence, primary screen (AID 624255)
# Details: T. cruzi beta-gal in NIH3T3, GalScreen luminescence, 90 h; at 8.34 µM; hits give high values
row,Compound,inhibition
1,O=C(Cc1ccccn1)N1CCCCN2[C@H](C1)[C@H](c1ccc(-c3ccccc3F)cc1)[C@@H]2CO,16.7%
2,N#Cc1cccc(-c2ccc([C@H]3[C@@H](CO)N4CCCCN(C(=O)Cc5cccnc5)C[C@@H]34)cc2)c1,61.2%
3,C/C=C/c1ccc([C@H]2[C@H](CO)N3CCCCN(C(=O)Cc4ccncc4)C[C@@H]23)cc1,126% (active)
4,COC(=O)[C@@H]1[C@@H](CO)[C@@H]2Cn3c(ccc(C4=CCCCC4)c3=O)[C@H]1N2CC1CC1,48.5%
5,O=C(Cc1ccncc1)N1CCCCN2[C@@H](CO)[C@H](c3ccc(C#CC4(O)CCCC4)cc3)[C@@H]2C1,93.8%
6,O=C(Cc1ccccc1)N1CCCCN2[C@H](CO)[C@H](c3ccc(C#Cc4ccccc4)cc3)[C@H]2C1,94.6%
7,OC[C@@H]1[C@H]2c3ccccc3NC[C@H]2N1Cc1cccnc1,77.8%
8,COc1cccc(-c2ccc3n(c2=O)C[C@@H]2[C@@H](CO)[C@H](C(=O)O)[C@H]3N2C(=O)c2cnccn2)c1,39.3%
9,O=C(O)[C@H]1[C@H](CO)[C@H]2Cn3c(cccc3=O)[C@@H]1N2C(=O)c1ccccc1,42.5%
10,COC(=O)C[C@@H]1CC[C@@H]2NC[C@@H](O)COC[C@H]2O1,54.8%
11,O=C(Cc1ccccc1)N1CCCCN2[C@H](C1)[C@H](c1ccc(C#CC3(O)CCCC3)cc1)[C@@H]2CO,84.7%
12,COc1ccc(-c2ccc([C@H]3[C@H](CO)N4CCCCN(C(=O)Cc5ccncc5)C[C@@H]34)cc2)cc1,102% (active)
13,O=C(Cc1ccncc1)N1CCCCN2[C@@H](CO)[C@H](c3ccc(-c4ccncc4)cc3)[C@@H]2C1,60.5%
14,COC(=O)[C@H]1[C@H](CO)[C@H]2Cn3c(ccc(-c4cccc(F)c4)c3=O)[C@@H]1N2Cc1ccccc1,8.82%
15,O=C(O)[C@H]1[C@H](CO)[C@H]2Cn3c(ccc(-c4ccccc4F)c3=O)[C@@H]1N2C(=O)c1cccnc1,30%
16,C[C@H]1CN([C@@H](C)CO)C(=O)CCCn2nncc2CO[C@H]1CN(C)C(=O)Oc1cccc2ccccc12,-20.3% and -6.68%
17,COC(=O)[C@H]1[C@H](CO)[C@H]2Cn3c(ccc(-c4ccccc4F)c3=O)[C@@H]1N2C(=O)C1CCC1,44.2%
18,COc1ccc(C#Cc2ccc([C@H]3[C@H](CO)N4CCCCN(C(=O)Cc5ccccc5)C[C@@H]34)cc2)cc1,109% (active)
19,COc1cccc(-c2ccc([C@H]3[C@H]4CN(C(=O)Cc5ccncc5)CCCCN4[C@H]3CO)cc2)c1,80.9%
20,O=C(Cc1ccccn1)N1CCCCN2[C@@H](CO)[C@@H](c3ccc(C#Cc4ccccc4)cc3)[C@@H]2C1,110% (active)
21,COC(=O)[C@H]1[C@H](CO)[C@H]2Cn3c(ccc(C4=CCCC4)c3=O)[C@@H]1N2C(=O)CC1CC1,11.8%
22,O=C(Cc1ccncc1)N1CCCCN2[C@H](CO)[C@@H](c3ccc(C#CC4(O)CCCC4)cc3)[C@H]2C1,63%
23,COC(=O)[C@@H]1[C@@H](CO)[C@@H]2Cn3c(ccc(-c4ccc(F)cc4)c3=O)[C@H]1N2C(C)=O,-2.43%
24,O=C(Cc1cccnc1)N1CCCCN2[C@@H](CO)[C@H](c3ccc(C#CC4CCCC4)cc3)[C@@H]2C1,110% (active)
25,C[C@H]1CN([C@@H](C)CO)C(=O)CCCn2nncc2CO[C@H]1CN(C)C(=O)Oc1ccccc1,32% and -17.3%

# Reference: PubChem BioAssay AID624255 (Broad Institute, 2012)
